A selection: hits, their analogues and other compounds. The true share with any hit is near 2.2%.
TrxR1 inh = qHTS Assay for Inhibitors of Mammalian Selenoprotein Thioredoxin Reductase 1 (TrxR1): qHTS | Thioredoxin reductase 1, cytoplasmic (Rattus norvegicus), O89049 | recombinant rTrxR1, NADPH fluorescence consumption, selenite substrate | Potency, µM (highest dose often 114 µM), most hits filed as inhibitors | 390,000 compounds, 1% hits; note: nearly all actives have a fitted effect of over 65% in size
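Rat TrxR1 (90 nM in the dispensed reagent) was pre-reduced with 400 uM NADPH for 5 min at room temperature, then incubated with compound for 15 min. After 400 uM selenite was added, NADPH fluorescence (Ex 340/Em 450 nm) was followed for 8 min.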
BRCA1 expr act = qHTS Assay to Identify Small Molecule Activators of BRCA1 Expression | Potency, µM (series often up to 46.1 µM), hits mostly activators | 380,000 compounds, 1.1% hits | MCF7-BRCA1-FFLuc reporter, luminescence, 48 h; response scale: scaled: vehicle 0%, 10 µM genistein 100% | AID 624202, 2012; note: nearly all actives have a fitted effect of over 80% in size
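Luminescence from a BRCA1-driven firefly luciferase in MCF7 cells was read after 48 h compound exposure at 37 C. Data normalized against DMSO and a 10microM genistein activation control, then curve-fitted across the titration.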
mIDH1 inhibitor = qHTS for Inhibitors of mutant isocitrate dehydrogenase 1 (IDH1): qHTS. IDH1-R132H enzyme, NADPH consumption, diaphorase/resazurin fluorescence. Potency, µM (titrated, usually from 76.6 µM), hits mostly inhibitors. Isocitrate dehydrogenase [NADP] cytoplasmic (Homo sapiens), O75874. 390,000 compounds, 0.093% hits; note: nearly all actives have a fitted effect of over 65% in size
Target sequence (O75874 whole entry R132H, stated change not applied): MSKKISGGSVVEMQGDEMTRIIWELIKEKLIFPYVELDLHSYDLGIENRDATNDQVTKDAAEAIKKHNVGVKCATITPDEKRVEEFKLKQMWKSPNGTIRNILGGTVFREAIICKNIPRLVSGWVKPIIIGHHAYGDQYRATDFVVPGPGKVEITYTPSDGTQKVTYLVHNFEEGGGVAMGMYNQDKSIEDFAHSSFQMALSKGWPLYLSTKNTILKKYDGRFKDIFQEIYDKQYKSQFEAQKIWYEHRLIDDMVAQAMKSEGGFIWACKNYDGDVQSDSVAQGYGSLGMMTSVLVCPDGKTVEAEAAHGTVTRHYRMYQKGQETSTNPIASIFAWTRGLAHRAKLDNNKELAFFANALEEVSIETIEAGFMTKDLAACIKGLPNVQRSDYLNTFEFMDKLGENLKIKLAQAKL
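IDH1-R132H (0.5 ug/mL) preincubated 30 min with compound, then NADPH (0.016 mM) and alpha-KG (2 mM) added; 80 min at RT, pH 7.5. Remaining NADPH coupled via diaphorase/resazurin to fluorescence (540/590 nm); concentration-response curves normalized to no-enzyme control.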
IL-2 act = qHTS of IL-2 Activators; 360,000 compounds, 0.065% hits; AID 652025, 2013; activation, % (series mostly up to about 46 µM); IL-2 activation reporter assay, cell-based qHTS; stimulated with anti-CD3/CD4/CD28 beads; in transgenic mouse T cells; in the data active = activation above about 50%; inconclusive = mostly about 30% to 49%
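Screening format: compound pinned onto unstimulated transgenic mouse T cells, 60 min incubation, then anti-CD3/anti-CD4/anti-CD28 bead stimulation for 18 hours at 37 degrees C, followed by EGFP and DsRed detection.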
Giardia killer = Small Molecules that selectively kill Giardia lamblia: qHTS; Giardia lamblia trophozoite viability; activity change, % at 7.66 µM, hits read low; 340,000 compounds, 0.15% hits; in the data active = activity change below about -80%; inconclusive = between about -30% and that limit;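 note: parasites exposed to compound for two days anaerobically before the ATP read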
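ATP-content bioluminescence gauges trophozoite survival. Cells (100/well) receive compound and incubate anaerobically for 48 hrs at 37 deg C; detection reagent follows for 15-30 min at room temperature.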
TrxR1 substrate = qHTS Assay for Substrates of Mammalian Selenoprotein Thioredoxin Reductase 1 (TrxR1): qHTS; Thioredoxin reductase 1, cytoplasmic (Rattus norvegicus), O89049; purified TrxR1 substrate turnover, NADPH consumption readout; Potency, µM (doses to about 114 µM); 390,000 compounds, 0.01% hits; note: nearly all actives have a fitted effect of over 50% in size
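Rat TrxR1, dispensed at 90 nM, was prereduced with 400 uM NADPH (final) for 5 min at ~22 deg C, then incubated with compound 15 min before 400 uM selenite. A first-read NADPH fluorescence drop versus no-compound background flagged substrates.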
IDH1 autofl = qHTS for Inhibitors of mutant isocitrate dehydrogenase 1 (IDH1): Cherrypicks Autofluorescence Interference. shares compounds with mIDH1 inhibitor. Resorufin detection reagent fluorescence interference, cell-free. inhibition of signal, % at 51.2 µM. 750 tested, under 10 active. AID 623980, 2012
WT IDH1 inh = qHTS for Inhibitors of mutant isocitrate dehydrogenase 1 (IDH1): Cherrypicks in WT IDH1. shares compounds with mIDH1 inhibitor. WT IDH1 enzyme, NADPH diaphorase/resazurin fluorescence. Potency, µM (top dose mostly 115 µM), actives largely listed as inhibitors. 750 compounds, 9% hits. AID 623995, 2012; note: nearly all actives have a fitted effect of over 55% in size
Target sequence (O75874 whole entry, looked up): as the sequence (O75874 whole entry R132H, stated change not applied) above, with H132R counted along it
mIDH1 confirm = qHTS for Inhibitors of mutant isocitrate dehydrogenase 1 (IDH1): Confirmation of Cherrypicks; 750 compounds, 83% hits; IDH1 R132H enzyme, NADPH diaphorase/resazurin fluorescence; AID 624002, 2012; shares compounds with mIDH1 inhibitor; Potency, µM (doses to about 76.6 µM), actives largely listed as inhibitors; note: nearly all actives have a fitted effect of over 50% in size
Hits are given with their value; n = inactive; u = inconclusive; x = not tested or not shown; [ ] = another dose, or the depositor's remark. Unless noted, calls come from the whole dose curve; as a rule, active = well fitted curve in the direction sought with a large enough effect; inconclusive = small, poorly fitted or top-dose-only effect, or another doubt; inactive = no such curve, though single readings can be large; an effect the other way counts as inactive or inconclusive.

SMILES	TrxR1 inh	BRCA1 expr act	mIDH1 inhibitor	IL-2 act	Giardia killer	TrxR1 substrate	IDH1 autofl	WT IDH1 inh	mIDH1 confirm
COc1ccc(-n2c(=O)c3c4c(sc3n(Cc3cc(C)ccc3C)c2=O)CN(C(C)=O)CC4)c(OC)c1	n	n	u	x	x	n	n	u	14µM
COc1ccccc1-c1cc2nc(C)c(CCC(=O)NCc3cccc(Cl)c3)c(C)n2n1	n	n	n	x	x	n	x	x	x
CCc1nnc(NC(=O)c2ccc3ncsc3c2)s1	n	n	n	n	n	n	x	x	x
Cc1cc(C(=O)CCl)c(C)n1-c1cccc(S(=O)(=O)N2CCOCC2)c1	u	n	u	n	n	n	n	n	39.8µM
Cc1ccc(S(=O)(=O)N2CCN(c3nc(-c4cccs4)nc4ncccc34)CC2)cc1	n	n	x	x	n	n	x	x	x
Cc1ccc(NC(=O)CC(=O)Nc2ccc(C)cc2C)c(C)c1	n	n	n	n	n	n	x	x	x
Cc1ccc(C(C(=O)NC2CCCCC2)N(Cc2ccco2)C(=O)Cc2c[nH]c3ccccc23)o1 (configuration not stated)	n	n	u	n	n	n	n	n	10µM
CCCCN(CC)C(=O)CSc1nc2n[nH]c(C)c2c(=N)n1-c1cccc(Cl)c1	n	x	n	x	x	n	x	x	x
Cc1ccc2sc(N3CCN(C(=O)c4ccc([N+](=O)[O-])o4)CC3)nc2c1C	n	n	n	n	n	n	x	x	x
COCCn1c(=NC(=O)CCS(=O)(=O)c2ccccc2)sc2cc(F)ccc21	u	n	n	n	n	n	x	x	x
CC(=O)Oc1cc(O)c2c(c1)OC(c1ccc(OC(C)=O)c(OC(C)=O)c1)C(OC(C)=O)C2=O (configuration not stated)	u	n	52µM	n	n	n	n	n	u
O=C(NCc1cccnc1)/C(=C/c1ccc(-c2cccc(Cl)c2)o1)S(=O)(=O)c1ccccc1	u	n	n	n	n	n	x	x	x
O=C(Nc1nc2cc3c(cc2s1)OCCO3)c1cccs1	n	n	n	n	n	n	x	x	x
COC(=O)c1ccc(NC2(C#N)C(=O)Nc3ccccc32)cc1 (configuration not stated)	n	n	u	n	n	n	n	n	44.7µM
Cc1ccc(N2C(=O)c3n[nH]c(C)c3C2c2ccc(C(C)C)cc2)cc1 (configuration not stated)	n	n	u	x	x	n	n	n	28µM
COc1ccc(CN(CCC(c2ccccc2)c2ccc(OC(C)C)cc2)C(=O)CCl)cc1OC (configuration not stated)	u	n	u	n	n	n	n	n	7.9µM
CCc1ccc(C(=O)c2cn(Cc3ccc(F)cc3)c3cc(OC)c(OC)cc3c2=O)cc1	n	x	u	x	x	n	n	n	u
CCCn1c(COc2cccc(C)c2)nc2ccccc21	n	x	n	x	x	n	x	x	x
CC(=O)C1=C(c2ccccc2)N(C(C)=O)n2c(C)nnc2S1	n	n	29µM	n	n	n	n	n	6.3µM
COc1ccc(OCC(=O)N/N=C\c2ccco2)cc1	n	n	n	n	n	n	x	x	x
O=C(c1ccccc1)N1CCCCC(Cl)C1=O (configuration not stated)	n	n	n	n	n	n	x	x	x
COc1cc(C2Oc3cc(C4Oc5cc(O)cc(O)c5C(=O)C4O)ccc3OC2CO)ccc1O (configuration not stated)	n	n	n	n	n	n	x	x	x
O=C(NCc1ccco1)C(c1ccccc1)N(C(=O)Cc1cccs1)c1ccccc1 (configuration not stated)	n	n	n	n	n	n	x	x	x
Cc1ccc(C(C(=O)NC2CCCCC2)N(C(=O)Cc2c[nH]c3ccccc23)c2ccccc2C)o1 (configuration not stated)	n[11.4 µM]	n	u	n	n	n[11.4 µM]	n	n	7.1µM
O=C(CCN1CCCCC1)c1ccc2c(c1)OCO2	u	n	n	n	n	n	x	x	x
SMILES	TrxR1 inh	BRCA1 expr act	mIDH1 inhibitor	IL-2 act	Giardia killer	TrxR1 substrate	IDH1 autofl	WT IDH1 inh	mIDH1 confirm
CN=c1scc(-c2cccs2)n1/N=C/c1ccccc1O	n	n	n	n	u	n	x	x	x
Cc1ccc2c(CNCc3cccc(Cl)c3)c(C(=O)O)n(Cc3ccc(F)cc3Cl)c2c1	n	x	n	x	x	n	x	x	x
CCn1nnnc1SCC(=O)Nc1nc2ccc(OC)cc2s1	n	n	n	n	n	n	x	x	x
Cc1cc(OCCn2cc(C(=O)c3cccs3)c3ccccc32)ccc1Cl	n	x	n	x	x	n	x	x	x
COCCn1c(SCC(=O)N2CCc3ccccc3C2)nc2cc(Cl)ccc2c1=O	n	n	26µM	n	n	n	n	n	11µM
O=C(NC1CCCCC1)C(c1ccccc1)N(C(=O)Cc1ccsc1)c1ccccc1 (configuration not stated)	n	n	u	n	n	n	n	n	0.631µM
CCN(CC)C(=O)c1sc2c(c1C)c(=O)n(-c1ccc(C)c(C)c1)c(=O)n2Cc1cccc(Cl)c1	n	x	u	x	x	n	n	n	13µM
COc1ccc(Cn2c(SCc3ccc(C(=O)NC4CCCCC4)cc3)nc3cccnc32)cc1	n	x	n	x	x	n	x	x	x
CN(C)c1ccnc2sc(C(=O)c3ccc(Br)cc3)c(N)c12	n	n	n	n	n	n	x	x	x
COc1ccccc1OCCNC(=O)c1ccc2c(c1)OCCO2	n	u	n	n	n	n	x	x	x

High-throughput results (PubChem BioAssay)
